# Screening data (PubChem BioAssay)
# Many of the other results were omitted from the sample, so hits are more common in it than they were.
# Methyltransferases: Primary Screen for Target Class Profiling of Small Molecule Inhibitors of Methyltransferases; AID 1745853, 2022; calls only at 40 µM; purified enzyme, MTase-Glo SAH luminescence; hits give low values; 3.9% of 25,000 active; call rule not given here
#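 Each enzyme was reacted with SAM and its substrate, with compounds tested once at 40 uM; SAH formed was read by MTase-Glo luminescence.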
# Numbers without * were called inactive; i = inactive; + = active, no number; ! = not confirmed by another sample. On the % scale 0 is the no-effect control and ±100 the full control effect.
SMILES,Methyltransferases
Cc1ccc(Cn2c(=O)c3ccccc3n3c(=O)n(CC(=O)Nc4cccc(Cl)c4)nc23)cc1,i
Cc1ccc(C(=O)CSc2nnc3n(C)c(=O)c4ccc(C(=O)NC5CCCC5)cc4n23)cc1,i
C/C=C/c1ccc(O[C@@H]2O[C@H](CO)[C@@H](O)[C@H](O)[C@H]2O)c(OC)c1,i
Cc1ccc(CNC(=O)c2cc3n(n2)CC(C)(C(=O)NC2CCCCCC2)N(C)C3=O)o1 (stereo unspecified),i
CCCn1ncc(CN2CCCC23CCN(c2ncccn2)CC3)c1C,i
Cc1c(CN2CCN(S(C)(=O)=O)CC2)sc2c(N3CCOCC3)nc(-c3cnc(N)nc3)nc12,+
CN1C(=O)c2cc(C(=O)NCCN3CCCCC3)nn2CC1(C)C(=O)NCc1ccccc1 (stereo unspecified),i
NC(=O)c1ccccc1,i
COc1cc2nc(N3CCCCC3)nc(NC3CCN(Cc4ccccc4)CC3)c2cc1OC,+!
CCOC(=O)c1cc2n(n1)CC(C)(C(=O)NC1CCCCCC1)N(c1ccc(F)cc1F)C2=O (stereo unspecified),i
CC1(C(=O)NCc2ccc(Cl)cc2)Cn2c(ccc2-c2ccco2)C(=O)N1Cc1ccccc1 (stereo unspecified),i
CCCC1c2cccn2CCN1C(=O)NC1(CC(=O)OCC)CCCCC1 (stereo unspecified),i
CCCC1c2cccn2CCN1C(=O)Nc1ccccc1C(F)(F)F (stereo unspecified),+
COC(=O)c1ncn2c1C(=O)N(c1cccc(C)c1C)C(C)(C(=O)NCCCOC(C)C)C2 (stereo unspecified),i
N#Cc1ccc2[nH]cc(CCCCN3CCN(c4ccc5oc(C(N)=O)cc5c4)CC3)c2c1,+
CC(C)CCNC(=O)C1(C)Cn2c(cc3ccccc32)C(=O)N1Cc1ccc(Cl)cc1 (stereo unspecified),i
CCOC(=O)Nc1ccc(NCc2ccc(F)cc2)nc1N,+
CC(=O)O[C@@H]1[C@@H](CO)O[C@@](CO)(O[C@H]2O[C@H](COC(=O)/C=C/c3ccccc3)[C@@H](O)[C@H](O)[C@H]2O)[C@H]1O,i
Cc1ccc([N+](=O)[O-])cc1S(=O)(=O)N(C)/N=C/c1cnc2ccc(Br)cn12,+
CCN1C(=O)c2cc3ccccc3n2CC1(C)C(=O)NCC(=O)NCc1ccccc1C (stereo unspecified),i
Cc1ccccc1CNC(=O)C1(C)Cc2ccccc2C(=O)N1Cc1ccccc1 (stereo unspecified),i
Cc1ccc(C)c(N2CCN(S(=O)(=O)c3cc4[nH]c(=O)[nH]c4cc3C)CC2)c1,i
Cc1ncc(CCCN(C)C)cc1Nc1ncc2c(n1)-c1ccc(C(F)(F)F)cc1NC(=S)C2,+
O=C(NCc1ccc2c(c1)OCO2)c1sc(=S)n2c1[nH]c(=O)c1ccc(Cl)cc12,+
COc1ccc(Sc2ccc(NC(=O)c3ccccc3Cl)cc2C#N)cc1,i
SMILES,Methyltransferases
CN1CCN(CCCN2C(=O)c3cc4sccc4n3CC2(C)C(=O)NC2CCCCC2)CC1 (stereo unspecified),i
O=C(O)c1cc(O)c2cccc(O)c2c1O[C@@H]1O[C@H](CO)[C@@H](O)[C@H](O)[C@H]1O,+
CC(C)CCn1c(=O)c2ccc(C(=O)NC(C)C)cc2n2c(=O)n(CC(=O)c3cccc(Cl)c3)nc12,i
O=C(NC1CCCC1)c1ccc2c(c1)n(Cc1cccc(F)c1)c(=O)c1ccnn12,i
O=C(CCc1nnc2ccc(NCc3ccccc3Cl)nn12)NCC1CCCO1 (stereo unspecified),i
Cn1cncc1CNC(=O)c1nc(-c2cccc(N3CCOCC3)c2)cc2c1ccn2C,i
COc1ccc2cc3n(c2c1)CC(C)(C(=O)NC1CCCCC1)N(Cc1ccccc1OC)C3=O (stereo unspecified),i
O=C(/C=C/c1ccc(O)c(O)c1)O[C@@H]1[C@@H](O)[C@H](OC2CCCCC2O)O[C@H](CO)[C@H]1O (stereo partly specified),i
CCCn1c(=O)c2ccc(C(=O)NC(C)CC)cc2n2c(=O)[nH]nc12 (stereo unspecified),i
CCCn1c(=O)c2ccc(C(=O)NCC(C)C)cc2n2c(=O)n(CC(=O)Nc3cc(C)cc(C)c3)nc12,i
O=C(CCn1ccc2cc(S(=O)(=O)N3CCCC3)ccc21)NCc1ccc(Cl)cc1,i
COc1cccc(N2CCN(S(=O)(=O)c3cccc(-c4nc(-c5ccccc5)no4)c3)CC2)c1,i
CC(C)OCCCn1c(=O)c2cc(Cl)ccc2n2c(SCc3cccc(F)c3)nnc12,i
CCOc1ccc(CCN2C(=O)c3cc(C(=O)OC)nn3CC2(C)C(=O)NC2CCC(C)CC2)cc1 (stereo unspecified),i
O=S(=O)(O)c1ccc(Nc2ncnc3c2ncn3[C@@H]2O[C@H](CO)[C@@H](O)[C@H]2O)cc1,i
COC(=O)c1cc2n(n1)CC(C)(C(=O)NC1CCC(C)CC1)N(c1cccc(OC)c1)C2=O (stereo unspecified),i
CCC(C(=O)NCc1ccc(C)cc1)n1ccc2cc(S(=O)(=O)N3CCCCC3)ccc21 (stereo unspecified),i
COC(=O)c1cc2n(n1)CC(C)(C(=O)NC1CCCCCC1)N(c1cc(C)ccc1C)C2=O (stereo unspecified),i
Cc1ccc(CCN2C(=O)CSc3c(c4ccccc4n3C)C2C(=O)NCc2ccccc2)cc1 (stereo unspecified),i
C=Cc1ccc(Cn2nc3n(Cc4ccc(C)cc4)c(=O)c4ccc(C(=O)NC(C)C)cc4n3c2=O)cc1,i
CCOC(=O)c1cc2n(n1)CC(C)(C(=O)NC1CCCCCC1)N(Cc1cccc(C)c1)C2=O (stereo unspecified),i
Cc1ccn(-c2cc(Cl)ccc2[C@@H](Oc2cc(-c3ccc(C[C@H](N)C(=O)O)cc3)nc(N)n2)C(F)(F)F)n1,+
Cc1cccc(CSc2nnc3n(C)c(=O)c4ccc(C(=O)NC5CCCCC5)cc4n23)c1,i
CCCn1c(=O)c2ccc(C(=O)NC(C)CC)cc2n2c(=O)n(C)nc12 (stereo unspecified),i
COc1ccc(OC)c(CN2C(=O)c3cc4ccccc4n3CC2(C)C(=O)NCCC(C)C)c1 (stereo unspecified),i
SMILES,Methyltransferases
CC1CCC(NC(=O)C2(C)Cn3c(cc4occc43)C(=O)N2CCCc2ccccc2)CC1 (stereo unspecified),i
COc1cc2ncnc(Nc3cccc(O)c3)c2cc1OC,i
CCC(C)NC(=O)c1ccc2c(=O)n(CCC(C)C)c3nn(CC(=O)N(C)c4ccccc4)c(=O)n3c2c1 (stereo unspecified),i
Cc1ccc(NC(=O)Cn2c(=O)oc3cc(S(=O)(=O)N4CC(C)CC(C)C4)ccc32)c(C)c1 (stereo unspecified),i
Fc1ccc2c(CCNCc3cccc(OCC(F)(F)C(F)F)c3)c[nH]c2c1,+
CCN1C(=O)c2cc3ccccc3n2CC1(C)C(=O)NCC(=O)NCCCOC (stereo unspecified),i
Cc1ccc(Cn2c(=O)c3ccccc3n3c(CCC(=O)NCCc4ccc(Cl)cc4)nnc23)cc1,i
Cc1cccc(N2C(=O)c3cc(-c4ccco4)nn3CC2(C)C(=O)NC2CCCCC2)c1C (stereo unspecified),i
CCC(C)(O)C(O)C(=O)OCc1ccc(O[C@@H]2O[C@H](CO)[C@@H](O)[C@H](O)[C@H]2O)c(OC)c1 (stereo partly specified),i
N.N.N.N.N.N.N.N.N.N.N.N.N.N.O.O.[Ru+4].[Ru+5].[Ru+5],+
COc1ccc(NC(=O)N2CCn3c(C)ccc3C2C(C)C)cc1OC (stereo unspecified),i
CC1CCC(NC(=O)C2(C)Cn3c(cc4sccc43)C(=O)N2Cc2cccs2)CC1 (stereo unspecified),i
CC(C)OCCCn1c(=O)c2ccccc2n2c(CCC(=O)NCc3ccc4c(c3)OCO4)nnc12,i
